Data published in PubChem BioAssay (NCATS).
Results filed as inconclusive are left out. Active and inactive are the calls of the source. Unless noted, the call rests on the fitted dose curve.

Experiments:
[1] = target: Estrogen receptor (Homo sapiens) (UniProt P03372); experiment: qHTS assay for small molecule agonists of estrogen receptor alpha signaling (AID 588514);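 further: 0% = vehicle only and 100% = reference agonist; nearly all actives have a fitted effect of over 70% in size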
Method in brief: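 ER-alpha-UAS-bla GripTite HEK293 cells, 5000/well in 2% charcoal/dextran-stripped FBS medium, treated with compound titrations 18 h at 37 C. CCF4 beta-lactamase read by fluorescence after 2 h RT; normalised to 20 nM 17-beta-estradiol (100%) and DMSO (0%), Hill fit for EC50 and efficacy.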

[2] = target: Glucocorticoid receptor (Homo sapiens) (UniProt P04150); experiment: qHTS assay for small molecule agonists of glucocorticoid receptor signaling (AID 588532; active means well fitted curve in the direction sought with a large enough effect in the signal ratio, with a control signal flat; the % refers to the signal ratio;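 further: 100% = dexamethasone at 0.1 µM and 0% = DMSO only wells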); settings: HeLa MMTV-bla, beta-lactamase ratio, agonist, 18 h; activation: stronger effect = higher value, percent of dexamethasone control, DMSO zero
Method in brief: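 Stimulation of a glucocorticoid response element-driven beta-lactamase gene was measured in HeLa cells. Responses were scaled between DMSO basal and 0.1 uM dexamethasone, then fitted for half-maximal stimulation.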

[3] = target: Glucocorticoid receptor (Homo sapiens) (UniProt P04150); experiment: qHTS assay for small molecule antagonists of glucocorticoid receptor signaling (AID 588533; active means well fitted inhibition curve with a large enough effect in the signal ratio, with a control signal flat, not every such curve was filed as active; the % refers to the signal ratio;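 further: cells stimulated with 2 nM dexamethasone as agonist; on the % scale 0 is the no-effect control and ±100 the full control effect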)
Method in brief: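 Antagonist-mode qHTS: compound titrations added to GRE-bla HeLa cells, then dexamethasone 2 nM final; 18 h, 37 C. CCF4 FRET fluorescence normalized to dexamethasone and DMSO; IC50 from Hill fit.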

[4] = target: Peroxisome proliferator-activated receptor gamma (Homo sapiens) (UniProt P37231); experiment: qHTS assay for small molecule agonists of peroxisome proliferator-activated receptor gamma signaling (AID 588536; active means well fitted curve in the direction sought with a large enough effect in the signal ratio, with a control signal flat, not every such curve was filed as active; the % refers to the signal ratio;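 further: 0% = DMSO basal wells and 100% = rosiglitazone at 2 µM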)
Method in brief: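 Ratiometric blue/green fluorescence (405 nm excitation; 460 and 530 nm emission) from CCF4-loaded HEK293 reporter cells serves as signal. Exposure to test compounds lasts 16 h at 37 C in medium containing 1% charcoal/dextran-treated serum.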

[5] = target: Vitamin D3 receptor (Homo sapiens) (UniProt P11473); experiment: qHTS assay for small molecule agonists of vitamin D receptor signaling (AID 588543);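 further: 0% = DMSO basal and 100% = reference agonist control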
Method in brief: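 Agonist-mode beta-lactamase reporter: HEK293T VDR-UAS-bla cells in charcoal-stripped 2% FBS, compound series 16 h 37 C, CCF4 2 h RT. EC50 from Hill fit, scaled against DMSO and 50 nM calcitriol control.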

[6] = target: Thyroid hormone receptor beta (Homo sapiens) (UniProt P10828); experiment: qHTS assay for small molecule agonists of thyroid hormone receptor beta signaling (AID 588545)
Method in brief: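 Agonist activity was read as beta-lactamase CCF4 fluorescence (405 ex, 460/530 em), scaled between DMSO (0%) and 10 nM T3 (100%), then Hill-fitted for EC50 and efficacy. HEK 293 TR-UAS-bla cells in 2% charcoal/dextran FBS medium were exposed 18 h at 37 C.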

[7] = target: Thyroid hormone receptor beta (Homo sapiens) (UniProt P10828); experiment: qHTS assay for small molecule antagonists of thyroid hormone receptor beta signaling (AID 588547; active means well fitted inhibition curve with a large enough effect in the signal ratio, with a control signal flat, not every such curve was filed as active; the % refers to the signal ratio;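 further: cells stimulated with 0.4 nM T3 agonist during compound exposure; series mostly up to about 77 µM; on the % scale 0 is the no-effect control and ±100 the full control effect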); settings: TR-UAS-bla HEK293, beta-lactamase ratio, antagonist mode, 18 h
Method in brief: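 TR-UAS-bla GripTite HEK293 cells in 2% charcoal/dextran FBS medium were preincubated 4 h at 37 C, given compound (0.59 nM to 92 uM) plus 0.4 nM T3 (final) for 18 h, then CCF4 for 2 h at RT; Hill fit gave IC50.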

[8] = qHTS assay for small molecule activators of the p53 signaling pathway (AID 651743; active means well fitted activation curve with a large enough effect in the signal ratio, not every such curve was filed as active; the % refers to the signal ratio; further: potency means the concentration at half of the fitted maximal effect; on activation: series mostly up to about 92 µM; % of control where 0% means no effect); settings: HCT-116 p53RE-bla, beta-lactamase FRET ratio, 16 h; activation: stronger effect = higher value
Method in brief: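 Cell-based beta-lactamase reporter (p53 response elements, HCT-116 background). After a 5-hour preincubation, cells received compound for 16 hours at 37 C; substrate development ran 2 hours at room temperature.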

[9] = target: Peroxisome proliferator-activated receptor alpha (Homo sapiens) (UniProt Q07869); experiment: qHTS assay for small molecule agonists of the peroxisome proliferator-activated receptor alpha (PPARalpha) signaling pathway (AID 651778; active means well fitted curve in the direction sought with a large enough effect; an effect the other way counts as inactive or inconclusive; further: % of control where 0% means no effect); settings: PathHunter PPARalpha complementation, chemiluminescence, 6 h; max response: stronger effect = higher value
Method in brief: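 Cells plated at 2,000/well and held overnight at 37 C, 5% CO2, then compound added by pin tool for 6 hr; after PathHunter detection reagent and 60 min at room temperature, chemiluminescence from enzyme complementation was read.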

[10] = qHTS assay for small molecule agonists of the antioxidant response element (ARE) signaling pathway measured by Nrf2-dependant transcriptional activity - cell viability counter screen (AID 720653; active means well fitted curve in the direction sought with a large enough effect in the repeat runs; an effect the other way counts as inactive or inconclusive; further: on the % scale 0 is the no-effect control and ±100 the full control effect); settings: ARE-bla HepG2 viability, CellTiter-Glo ATP luminescence, 16 h; max response: stronger effect = lower value
Method in brief: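 ARE-bla HepG2 cells (2,000/well) rested 5 hrs at 37C/5% CO2, then exposed to compounds in DMSO for 16 hrs. Viability was read in the same wells as intracellular ATP by luminescence, 30 min at room temperature after reagent addition.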

[11] = qHTS assay for cell viability of HEK293 cells (AID 743288; active means well fitted curve in the direction sought with a large enough effect; an effect the other way counts as inactive or inconclusive; further: on the % scale 0 is the no-effect control and ±100 the full control effect; nearly all actives have a fitted effect of over 50% in size); settings: ATP luminescence (CellTiter-Glo), 18 h; max response: stronger effect = lower value
Method in brief: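 Total intracellular ATP, measured with a luciferase-coupled reagent, indicates the number of viable HEK293 cells. Exposure to test chemicals lasts 18 h at 37 C in 1,536-well format at 2,000 cells/well.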

[12] = qHTS assay for cell viability of the p53RE-bla HCT-116 cell line (AID 743292; active means well fitted curve in the direction sought with a large enough effect; an effect the other way counts as inactive or inconclusive; further: on the % scale 0 is the no-effect control and ±100 the full control effect; nearly all actives have a fitted effect of over 55% in size)
Method in brief: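 CellSensor p53RE-bla HCT-116 cells (4,000/well) pre-incubated 5 h at 37 C, then exposed to compounds in DMSO for 16 h at 37 C. Viability read as ATP content by CellTiter-Glo luminescence after 30 min at room temperature.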

[13] = target: Peroxisome proliferator-activated receptor delta (Homo sapiens) (UniProt Q03181); experiment: qHTS assay for small molecule agonists of peroxisome proliferator-activated receptor delta signaling (AID 588534);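 further: 0% = DMSO basal wells and 100% = positive control agonist at 10 µM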
Method in brief: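 Cells carrying a PPAR-delta beta-lactamase reporter were treated with compounds for 18 h at 37 °C in agonist mode. CCF4 fluorescence was read after 2 h; EC50 and efficacy from Hill fits.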

[14] = qHTS assay for small molecule agonists of retinoid X receptor alpha signaling (AID 588544); settings: HEK293T RXRa-UAS-bla, beta-lactamase reporter, 18 h; 530 nm emission;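 on activation: 0% = DMSO basal wells and 100% = reference agonist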
[15] = target: Retinoic acid receptor RXR-alpha (Homo sapiens) (UniProt P19793); experiment: as above
[16] = qHTS assay for small molecule antagonists of retinoid X receptor alpha signaling (AID 588546; active means well fitted inhibition curve with a large enough effect in the signal ratio, with a control signal flat, not every such curve was filed as active; the % refers to the signal ratio); settings: HEK293T RXRa-UAS-bla, beta-lactamase ratio, antagonist mode; measured here: W530 green channel, cytotoxicity proxy
Method in brief: (§1)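 Beta-lactamase reporter inhibition, read as CCF4 fluorescence ratio (ex 405, em 460/530 nm) after 2 h at RT. HEK293T UAS-bla cells, 2500/well, were stimulated with 9-cis-RA at 500 or 100 nM final alongside test compound for 18 h at 37 C.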

[17] = qHTS assay for environmental chemicals that activate the Aryl hydrocarbon Receptor (AhR) signaling pathway (AID 651777; active means well fitted curve in the direction sought with a large enough effect; an effect the other way counts as inactive or inconclusive; further: % of control where 0% means no effect; nearly all actives have a fitted effect of over 15% in size); settings: 1A2-DRE human hepatoma cells, luciferase, 24 h; activation: stronger effect = higher value
Method in brief: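 Human hepatoma 1A2-DRE cells stably carrying a DRE/CYP1A2 promoter–luciferase reporter, 1,200 cells/well, exposed to compound 24 hr at 37 C. Luciferase read by One-Glo luminescence after 30 min at room temperature; increased signal marks AhR activation.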

[18] = qHTS assay for small molecule agonists of the antioxidant response element (ARE) signaling pathway measured by Nrf2-dependant transcriptional activity (AID 720636; active means well fitted curve in the direction sought with a large enough effect in the repeat runs; an effect the other way counts as inactive or inconclusive; further: % of control where 0% means no effect)
Method in brief: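 ARE-luc HepG2 cells carrying an Nrf2-responsive luciferase reporter, in medium with 1% dialyzed FBS, exposed to compound for 16 hr at 37 C, 5% CO2. Luminescence read 30 min after ONE-Glo addition.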

[19] = target: Nuclear receptor subfamily 1 group I member 2 (Rattus norvegicus) (UniProt Q9R1A7); experiment: qHTS assay for small molecule activators of the rat pregnane X receptor (rPXR) signaling pathway (AID 651751; call rule not given here; further: 0% is about no effect); settings: rPXR reporter cells, luciferase (One-Glo), 24 h
[20] = target: Retinoic acid receptor RXR-alpha (Homo sapiens) (UniProt P19793); experiment: qHTS assay for small molecule antagonists of retinoid X receptor alpha signaling (AID 588546); settings: HEK293T RXRa-UAS-bla, beta-lactamase ratio, antagonist mode;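 further: cells stimulated with 9-cis-retinoic acid as agonist; on the % scale 0 is the no-effect control and ±100 the full control effect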
Method in brief: as §1

Chain of Retinoic acid receptor RXR-alpha (Homo sapiens) (P19793 whole entry, looked up): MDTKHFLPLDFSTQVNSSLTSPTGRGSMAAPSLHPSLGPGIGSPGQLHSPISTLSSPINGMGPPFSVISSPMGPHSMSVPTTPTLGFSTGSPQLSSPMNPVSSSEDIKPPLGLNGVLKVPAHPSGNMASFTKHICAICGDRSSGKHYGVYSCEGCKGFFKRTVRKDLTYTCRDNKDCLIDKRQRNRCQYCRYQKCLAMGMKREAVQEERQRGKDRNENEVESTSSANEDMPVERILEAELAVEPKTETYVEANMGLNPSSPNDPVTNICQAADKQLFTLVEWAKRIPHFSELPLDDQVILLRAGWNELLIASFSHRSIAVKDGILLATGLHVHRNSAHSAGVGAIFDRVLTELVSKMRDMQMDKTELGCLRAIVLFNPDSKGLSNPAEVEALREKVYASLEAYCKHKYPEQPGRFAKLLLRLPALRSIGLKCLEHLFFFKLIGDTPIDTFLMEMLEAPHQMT
Chain of Peroxisome proliferator-activated receptor alpha (Homo sapiens) (Q07869 whole entry, looked up): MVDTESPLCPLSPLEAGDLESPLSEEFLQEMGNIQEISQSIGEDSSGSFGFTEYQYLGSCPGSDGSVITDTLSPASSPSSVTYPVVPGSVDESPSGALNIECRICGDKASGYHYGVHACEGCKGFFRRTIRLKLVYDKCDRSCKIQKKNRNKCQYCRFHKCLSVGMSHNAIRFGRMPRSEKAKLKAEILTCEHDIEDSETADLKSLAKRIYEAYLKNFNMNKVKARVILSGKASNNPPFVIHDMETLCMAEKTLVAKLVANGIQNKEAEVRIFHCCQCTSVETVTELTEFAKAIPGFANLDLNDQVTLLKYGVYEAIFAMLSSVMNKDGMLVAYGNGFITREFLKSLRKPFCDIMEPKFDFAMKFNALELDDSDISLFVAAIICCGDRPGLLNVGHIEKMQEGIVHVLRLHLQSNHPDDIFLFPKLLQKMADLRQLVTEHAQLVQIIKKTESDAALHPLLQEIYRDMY
Chain of Vitamin D3 receptor (Homo sapiens) (P11473 whole entry, looked up): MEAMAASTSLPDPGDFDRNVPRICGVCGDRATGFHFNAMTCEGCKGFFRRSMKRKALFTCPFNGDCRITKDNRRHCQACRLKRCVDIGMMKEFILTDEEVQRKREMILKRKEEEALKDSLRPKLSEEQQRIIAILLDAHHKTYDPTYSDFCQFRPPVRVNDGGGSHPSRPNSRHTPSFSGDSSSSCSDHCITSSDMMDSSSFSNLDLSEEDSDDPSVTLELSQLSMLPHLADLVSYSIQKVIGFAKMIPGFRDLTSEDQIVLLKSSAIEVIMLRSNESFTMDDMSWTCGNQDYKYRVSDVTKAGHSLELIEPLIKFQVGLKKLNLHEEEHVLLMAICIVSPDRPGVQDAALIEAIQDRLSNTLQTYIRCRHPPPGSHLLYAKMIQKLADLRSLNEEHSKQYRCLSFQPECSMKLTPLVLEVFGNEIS
Chain of Estrogen receptor (Homo sapiens) (P03372 whole entry, looked up): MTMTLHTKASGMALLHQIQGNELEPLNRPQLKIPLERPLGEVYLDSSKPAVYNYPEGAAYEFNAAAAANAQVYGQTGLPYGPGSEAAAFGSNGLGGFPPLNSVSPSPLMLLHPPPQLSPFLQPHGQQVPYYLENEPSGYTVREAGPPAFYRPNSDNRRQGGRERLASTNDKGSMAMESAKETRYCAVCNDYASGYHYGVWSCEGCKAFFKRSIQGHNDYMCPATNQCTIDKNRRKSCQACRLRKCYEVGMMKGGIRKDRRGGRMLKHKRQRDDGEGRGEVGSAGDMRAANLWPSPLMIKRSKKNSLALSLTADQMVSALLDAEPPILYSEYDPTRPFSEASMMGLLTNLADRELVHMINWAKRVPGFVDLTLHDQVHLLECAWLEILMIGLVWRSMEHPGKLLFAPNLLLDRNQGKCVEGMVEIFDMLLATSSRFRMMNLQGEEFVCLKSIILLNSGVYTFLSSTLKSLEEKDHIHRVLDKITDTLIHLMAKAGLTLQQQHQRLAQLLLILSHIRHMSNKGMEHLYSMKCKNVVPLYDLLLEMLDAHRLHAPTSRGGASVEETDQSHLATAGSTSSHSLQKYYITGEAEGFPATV
Chain of Thyroid hormone receptor beta (Homo sapiens) (P10828 whole entry, looked up): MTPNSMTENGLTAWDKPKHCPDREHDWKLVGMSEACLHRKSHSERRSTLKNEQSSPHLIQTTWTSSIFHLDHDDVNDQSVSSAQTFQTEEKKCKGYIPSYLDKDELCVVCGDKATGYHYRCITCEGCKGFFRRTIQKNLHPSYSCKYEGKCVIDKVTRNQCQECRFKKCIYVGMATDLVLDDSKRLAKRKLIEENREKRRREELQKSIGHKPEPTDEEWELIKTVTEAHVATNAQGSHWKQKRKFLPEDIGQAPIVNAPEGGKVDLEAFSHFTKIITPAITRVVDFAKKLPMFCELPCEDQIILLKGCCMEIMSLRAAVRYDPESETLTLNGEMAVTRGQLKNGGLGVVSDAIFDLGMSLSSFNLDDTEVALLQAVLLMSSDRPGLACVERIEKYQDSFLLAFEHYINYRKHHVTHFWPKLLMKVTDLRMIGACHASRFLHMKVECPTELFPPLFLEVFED
Chain of Nuclear receptor subfamily 1 group I member 2 (Rattus norvegicus) (Q9R1A7 whole entry, looked up): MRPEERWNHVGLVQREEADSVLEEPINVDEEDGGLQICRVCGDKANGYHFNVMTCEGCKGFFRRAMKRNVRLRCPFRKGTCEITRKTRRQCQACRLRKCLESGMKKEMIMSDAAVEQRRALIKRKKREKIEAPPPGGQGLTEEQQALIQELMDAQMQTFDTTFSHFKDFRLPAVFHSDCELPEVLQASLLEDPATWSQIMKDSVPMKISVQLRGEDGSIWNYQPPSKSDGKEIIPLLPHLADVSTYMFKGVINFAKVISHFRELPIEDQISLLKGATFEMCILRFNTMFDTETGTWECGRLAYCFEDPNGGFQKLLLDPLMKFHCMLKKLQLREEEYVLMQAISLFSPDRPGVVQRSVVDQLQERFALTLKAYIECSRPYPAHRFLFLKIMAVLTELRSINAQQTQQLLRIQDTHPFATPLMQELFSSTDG
Chain of Glucocorticoid receptor (Homo sapiens) (P04150 whole entry, looked up): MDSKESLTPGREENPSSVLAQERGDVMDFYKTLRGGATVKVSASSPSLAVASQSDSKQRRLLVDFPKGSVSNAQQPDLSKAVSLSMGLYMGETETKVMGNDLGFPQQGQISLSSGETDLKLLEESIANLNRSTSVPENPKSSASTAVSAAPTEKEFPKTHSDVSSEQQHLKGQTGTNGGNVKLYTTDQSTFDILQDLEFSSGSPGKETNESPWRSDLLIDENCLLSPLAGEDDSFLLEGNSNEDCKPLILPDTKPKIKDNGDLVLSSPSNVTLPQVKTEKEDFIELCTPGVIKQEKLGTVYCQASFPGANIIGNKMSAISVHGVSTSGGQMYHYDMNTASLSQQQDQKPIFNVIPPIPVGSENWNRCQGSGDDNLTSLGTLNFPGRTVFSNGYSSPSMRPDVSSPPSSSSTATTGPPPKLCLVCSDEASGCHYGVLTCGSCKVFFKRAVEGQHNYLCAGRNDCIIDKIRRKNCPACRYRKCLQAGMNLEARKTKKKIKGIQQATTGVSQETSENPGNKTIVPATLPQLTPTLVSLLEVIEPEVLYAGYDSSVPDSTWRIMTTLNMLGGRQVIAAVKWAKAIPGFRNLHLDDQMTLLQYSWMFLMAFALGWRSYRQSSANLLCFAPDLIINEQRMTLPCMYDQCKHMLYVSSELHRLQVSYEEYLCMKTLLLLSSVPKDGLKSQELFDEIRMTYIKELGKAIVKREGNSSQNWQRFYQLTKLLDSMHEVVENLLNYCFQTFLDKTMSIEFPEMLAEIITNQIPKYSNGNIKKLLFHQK
Chain of Peroxisome proliferator-activated receptor gamma (Homo sapiens) (P37231 whole entry, looked up): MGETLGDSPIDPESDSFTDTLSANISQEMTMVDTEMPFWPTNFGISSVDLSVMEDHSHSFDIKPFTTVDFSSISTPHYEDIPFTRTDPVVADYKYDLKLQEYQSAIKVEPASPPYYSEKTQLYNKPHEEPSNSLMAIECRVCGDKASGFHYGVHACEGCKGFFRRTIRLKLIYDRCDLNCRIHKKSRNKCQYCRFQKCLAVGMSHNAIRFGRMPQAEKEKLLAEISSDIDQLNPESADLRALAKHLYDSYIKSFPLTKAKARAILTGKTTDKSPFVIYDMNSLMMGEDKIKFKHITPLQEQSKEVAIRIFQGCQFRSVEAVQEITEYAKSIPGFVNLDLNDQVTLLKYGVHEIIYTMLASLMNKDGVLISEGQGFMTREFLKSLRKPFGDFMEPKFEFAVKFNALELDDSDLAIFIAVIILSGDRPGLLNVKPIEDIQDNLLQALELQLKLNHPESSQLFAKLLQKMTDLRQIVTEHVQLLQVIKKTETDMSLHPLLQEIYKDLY
Chain of Peroxisome proliferator-activated receptor delta (Homo sapiens) (Q03181 whole entry, looked up): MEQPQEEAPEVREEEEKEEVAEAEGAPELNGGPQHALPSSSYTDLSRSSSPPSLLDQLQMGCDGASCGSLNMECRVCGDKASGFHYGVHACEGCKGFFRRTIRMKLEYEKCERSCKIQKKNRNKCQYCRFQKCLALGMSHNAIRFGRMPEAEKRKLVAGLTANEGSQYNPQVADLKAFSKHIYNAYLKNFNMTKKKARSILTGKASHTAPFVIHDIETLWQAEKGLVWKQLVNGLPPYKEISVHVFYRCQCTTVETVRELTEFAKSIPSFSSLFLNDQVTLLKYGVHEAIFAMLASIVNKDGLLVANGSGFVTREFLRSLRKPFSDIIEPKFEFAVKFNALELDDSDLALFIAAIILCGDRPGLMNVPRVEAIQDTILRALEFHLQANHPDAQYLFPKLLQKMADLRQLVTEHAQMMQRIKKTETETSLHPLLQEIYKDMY

## CCOP(=S)(OCC)SCn1c(=O)oc2cc(Cl)ccc21
[1]
  Potency: inactive
[2]
  activation: 0.851% (inactive)
[3]
  Potency: inactive
[4]
  Potency: inactive
[5]
  outcome: inactive
[6]
  Potency: inactive
[7]
  activity change % (negative = inhibition): -26.9% (inactive)
[8]
  activation: 2.68% (inactive)
[9]
  max response: -0.132% (inactive)
[10]
  max response: -8.7% (inactive)
[11]
  max response: -28.2% (inactive)
[12]
  Potency: inactive

## CNC(=O)Oc1cccc(N=CN(C)C)c1
[1]
  Potency: inactive
[13]
  outcome: inactive
[4]
  Potency: inactive
[5]
  outcome: inactive
[14]
  max response: 1.64%
[15]
  Potency: inactive
[6]
  Potency: inactive
[16]
  max response: -11.7%
[7]
  activity change % (negative = inhibition): 4.27% (inactive)
[8]
  activation: -4.39% (inactive)
[17]
  activation: 0.739% (inactive)
[9]
  max response: 2.04% (inactive)
[18]
  Potency: inactive
[10]
  max response: -21.4% (inactive)
[11]
  max response: -9.91% (inactive)
[19]
  max response: -4.82% (inactive)

## C=C(C)CN(CC)c1c([N+](=O)[O-])cc(C(F)(F)F)cc1[N+](=O)[O-]
[1]
  Potency: inactive
[2]
  activation: 1.61% (inactive)
[13]
  outcome: inactive
[4]
  Potency: inactive
[5]
  outcome: inactive
[14]
  max response: 3.32%
[15]
  Potency: inactive
[16]
  max response: -6.07%
[20]
  max response: 1.05% (inactive)
[8]
  activation: 0.904% (inactive)
[17]
  activation: 1.28% (inactive)
[9]
  max response: 0.658% (inactive)
[18]
  Potency: inactive
[10]
  max response: 5.45% (inactive)
[11]
  max response: -3.14% (inactive)
[12]
  Potency: inactive

## CCOC1Oc2ccc(OS(C)(=O)=O)cc2C1(C)C (stereo not given)
[13]
  outcome: inactive
[4]
  Potency: inactive
[5]
  outcome: inactive
[14]
  max response: 7.47%
[15]
  Potency: inactive
[16]
  max response: -7.46%
[17]
  activation: 1.08% (inactive)
[9]
  max response: -0.11% (inactive)
[10]
  max response: -22.7% (inactive)
[11]
  max response: -23.7% (inactive)
[12]
  Potency: inactive
[19]
  max response: 11.5% (inactive)

## CCC[CH2][Sn](=[O])[CH2]CCC
[2]
  activation: -3.35% (inactive)
[3]
  Potency: inactive
[13]
  outcome: inactive
[4]
  Potency: inactive
[5]
  outcome: inactive
[14]
  max response: -5.73%
[15]
  Potency: inactive
[6]
  Potency: inactive
[16]
  max response: -4.07%
[20]
  max response: -4.87% (inactive)
[7]
  activity change % (negative = inhibition): -7.82% (inactive)
[8]
  activation: 2.27% (inactive)
[17]
  activation: 3.37% (inactive)
[9]
  max response: -3.37% (inactive)
[18]
  Potency: inactive
[10]
  max response: 5.71% (inactive)
[11]
  max response: -6.83% (inactive)
[12]
  Potency: inactive
[19]
  max response: 4.58% (inactive)

## CCCCCCCCCCCCC1=C(OC(C)=O)C(=O)c2ccccc2C1=O
[2]
  activation: -3.65% (inactive)
[5]
  outcome: inactive
[6]
  Potency: inactive
[8]
  Potency: 11.2 µM (active)
[17]
  activation: 1.53% (inactive)
[9]
  max response: -5.69% (inactive)
[18]
  Potency: inactive
[10]
  max response: -15.3% (inactive)
[11]
  max response: -22.1% (inactive)
[19]
  max response: 0.383% (inactive)
